Compound activity (PubChem)
Compounds with a hit are over-represented: about 1.3% of the library has one in this group of screens.
HTR5A inv ag = counter-screen for OPRM1-OPRD1 inverse agonists: human HTR5A inverse agonism; P47898; HTR5A cell line, luminescence; inhibition, % at 9.3 µM; 340,000 compounds, 0.083% hits; in the data active = inhibition mostly above about 23%, no sharp cut-off; inactive = mostly below about 18%;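 also: 0% = cells with DMSO and 100% = no-cell wells with DMSO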
Target sequence (P47898 whole entry, looked up): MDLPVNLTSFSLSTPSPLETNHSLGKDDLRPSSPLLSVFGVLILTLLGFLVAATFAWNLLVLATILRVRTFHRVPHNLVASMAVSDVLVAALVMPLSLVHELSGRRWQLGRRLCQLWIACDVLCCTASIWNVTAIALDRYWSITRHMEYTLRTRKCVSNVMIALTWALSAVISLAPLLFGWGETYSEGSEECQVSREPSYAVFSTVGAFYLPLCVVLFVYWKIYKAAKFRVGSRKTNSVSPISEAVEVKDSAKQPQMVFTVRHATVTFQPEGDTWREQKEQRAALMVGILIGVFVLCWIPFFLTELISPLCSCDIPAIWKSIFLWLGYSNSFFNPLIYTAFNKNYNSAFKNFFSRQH
OPRM1-OPRD1 ag = agonists of human mu-delta opioid receptor heterodimerization; activation, % at 9.3 µM; 340,000 compounds, 0.3% hits; cells, OPRM1-OPRD1 heterodimerization, luminescence; AID 504326; in the data active = activation above about 18%;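 also: 0% = vehicle-treated cells and 100% = reference agonist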
CR mimetic SO = caloric restriction mimetics inhibiting age-related superoxide in yeast | superoxide response (% of plate mean), % at 10 µM | S. cerevisiae aged cells, superoxide DHE fluorescence; active compounds read low | 330,000 compounds, 0.18% hits;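 active = superoxide response under a set limit, about three screen SD below normal, cut at about 65% in these data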;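 also: yeast aged for seven days with compound at 30 °C before DHE staining; 100% = average MFI of all compound-treated wells on the plate with controls excluded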
MOR-DOR inv ag-1 = mu-delta opioid heterodimer inverse agonism; inhibition, % at 9.3 µM; cell-based MOR-DOR heterodimer luminescence; 340,000 compounds, 0.21% hits; AID 504357; P35372+P41143; in the data active = inhibition above about 22%, passing the limit was not always enough;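 also: 0% = cells with DMSO and 100% = wells without cells with DMSO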
HTR5A ag = activates human HTR5A in OPRM1-OPRD1 agonist counter-screen; P47898; HTR5A agonist assay, luminescence, cell-based; activation, % at 9.3 µM; 340,000 compounds, 0.61% hits; AID 504692; in the data active = activation mostly above about 9.5%, no sharp cut-off; inactive = mostly below about 7.6%;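 also: 0% = cells with vehicle only and 100% = reference agonist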
PvdQ acylase = P. aeruginosa PvdQ acylase inhibition. purified PvdQ acylase, fluorescence plate reader. inhibition, % at 10 µM. AID 488965. 340,000 compounds, 0.063% hits; in the data active = inhibition above about 30%, passing the limit was not always enough;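 also: 0% = vehicle neutral wells and 100% = reference inhibitor wells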
MOR-DOR inv ag-2 = counter-screen for HTR5A inverse agonists: OPRM1-OPRD1 heterodimerization inverse agonism; inhibition, % at 9.3 µM; 190 tested, under 10 active; shares compounds with HTR5A inv ag; U2OS counter-screen cells, complementation luminescence;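 also: 0% = cells with DMSO and 100% = wells without cells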
HTR5A inv conf = confirmation of human HTR5A inverse agonists. shares compounds with HTR5A inv ag. HTR5A-expressing cells, inverse agonism, luminescence. inhibition, % at 9.3 µM. 190 tested, under 10 active. AID 504916;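 also: 0% = cells with DMSO and 100% = no cells with DMSO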
Active calls of the source: *; i = inactive; / = no result given. Unless noted, no rule for the calls is given here.

SMILES | HTR5A inv ag | OPRM1-OPRD1 ag | CR mimetic SO | MOR-DOR inv ag-1 | HTR5A ag | PvdQ acylase | MOR-DOR inv ag-2 | HTR5A inv conf
CN(C)c1ccc(NC(=O)CSc2nc(C3CC3)nc3ccccc23)cc1 | -2.6 | 0.4 | 95.9 | -2.8 | 1.6 | -10.7 | / | /
O=C(CSc1nnc(-c2ccccc2Br)o1)N1CCOCC1 | 24.8* | -0.4 | 100.3 | 2.0 | -9.3 | -1.6 | i | -64.0
O=[N+]([O-])c1cc(/C=N/N/C(=N/c2ccccn2)c2ccccn2)ccc1O | 24.4* | -2.3 | 109.6 | 12.1 | -8.7 | -7.8 | 26.7 | -36.5
C=C(C)COc1ccc2c(C)c(CCC(=O)N3C[C@H]4C[C@@H](C3)c3cccc(=O)n3C4)c(=O)oc2c1 | 9.9 | -2.0 | 92.2 | 10.2 | -1.0 | -2.4 | / | /
COCCCNC(=O)c1cc(C(=O)c2ccccc2Br)c[nH]1 | 70.8* | -0.4 | 103.5 | 2.2 | -25.8 | -10.8 | -37.5 | -22.9
O=C1Nc2ccccc2Nc2ccccc21 | -3.5 | -3.2 | 102.5 | 15.5 | 0.9 | 9.9 | / | /
COc1cccc(C(C(=O)NC(C)(C)C)N(C(=O)CCC(=O)Nc2cc(C)on2)C(C)(C)C)c1OC (stereo unspecified) | 91.0* | -0.2 | 90.6 | 1.2 | -25.7 | -5.1 | -5.5 | 3.8
O=C(N[C@H]1C/C=C\C[C@@H](CC(=O)N(CCO)Cc2ccccc2)C(=O)N[C@H](Cc2c[nH]c3ccccc23)COC1=O)OCC1c2ccccc2-c2ccccc21 | -13.6 | -1.8 | 106.3 | 10.8 | 3.1 | -5.8 | / | /
CSCCC(NC(=O)c1ccco1)C(=O)NCC(c1ccccc1)N(C)C (stereo unspecified) | -14.7 | 2.7 | 87.7 | -11.2 | 5.3 | -10.1 | / | /
Cc1cccc(N=C2CSC(=O)N2)c1 | -3.6 | -3.5 | 113.4 | 15.7 | 2.3 | -6.0 | / | /
CCC(=O)Nc1ccc(C(=O)CN2C(=O)NC3(CCOc4ccccc43)C2=O)cc1 (stereo unspecified) | -6.0 | -2.1 | 86.0 | 8.6 | 2.4 | -0.7 | / | /
C=CCn1c(N)c(C(=O)Nc2cccc(C)c2)c2nc3ccccc3nc21 | -13.4 | -0.7 | 109.6 | 4.3 | 5.0 | -0.1 | / | /
CC1(NC(=O)CCc2ccccc2)CCN(CCCc2ccccc2)C1=O (stereo unspecified) | -5.4 | -0.6 | 88.9 | 3.3 | 5.2 | -16.4 | / | /
COc1cccc(NC(=O)COC(=O)CCSc2ccccc2)c1 | 13.4 | 2.2 | 107.0 | -11.7 | -3.3 | -8.8 | / | /
CC(=O)N1CC(C)Sc2ccc(S(=O)(=O)NCCc3cccc(C)c3)cc21 (stereo unspecified) | -27.8 | -0.4 | 91.2 | 1.8 | 4.4 | -3.3 | / | /
CC1CCCC(NC(=O)NC(=O)COC(=O)c2ccc(O)cc2O)C1C (stereo unspecified) | -16.1 | 3.8 | 121.5 | -15.1 | 6.3 | -12.4 | / | /
COc1ccc(NC2CCCN(C(=O)Cn3ccc(C)n3)C2)cc1OC (stereo unspecified) | -9.3 | -0.3 | 99.4 | 1.4 | -0.2 | -0.5 | / | /
Brc1ccc(-c2nnc(-c3ccccc3Br)o2)cc1 | 39.6* | 2.8 | 103.1 | -16.1 | 7.5 | 1.5 | -49.1 | -7.2
CCOC(=O)CCNC(=O)N1CCCC(Cc2ccccc2)(C(=O)OCC)C1 (stereo unspecified) | 23.6* | -0.7 | 98.0 | 3.5 | -8.5 | 14.4 | 0.3 | 13.4
F[B-](F)(F)COCc1ccccc1Br | 7.5 | -3.4 | / | 16.0 | -2.0 | -2.9 | / | /
Cc1nnc(NC(=O)c2ccc(S(=O)(=O)N(C)Cc3ccccc3)cc2)o1 | 8.0 | -2.8 | 131.8 | 15.7 | -4.5 | 5.6 | / | /
CN(C)CCCN1c2ccccc2Sc2ccccc21 | 0.1 | -1.2 | 95.3 | 6.6 | 0.0 | 9.0 | / | /
O=[N+]([O-])c1ccc(S(=O)(=O)Nc2cccc(-c3ccc(N4CCOCC4)nn3)c2)cc1 | 42.5* | 5.4 | 86.2 | -35.2 | -1.3 | 8.8 | -21.3 | -13.2
O=c1[nH]n2c(=O)c3c([nH]c2c1N=Nc1cccc(Cl)c1)CCCC3 | 42.4* | -5.3 | 92.0 | 26.7 | -4.0 | -6.1 | i | -1.2
CCc1noc(C)c1C(=O)N1CCN(S(=O)(=O)c2cccs2)CC1 | 2.0 | -0.5 | 102.1 | 3.0 | -0.7 | -12.5 | / | /
SMILES | HTR5A inv ag | OPRM1-OPRD1 ag | CR mimetic SO | MOR-DOR inv ag-1 | HTR5A ag | PvdQ acylase | MOR-DOR inv ag-2 | HTR5A inv conf
CCC1(C)Cc2ccccc2-c2c1c(=O)n(-c1ccc(C)cc1)c1nnnn21 (stereo unspecified) | 39.9* | -0.8 | 107.4 | 4.6 | -0.9 | -8.1 | -120.0 | -24.4
Cc1ccc(NC(=S)N/N=C2/CCCCc3ccccc32)cc1 | 43.6* | 0.5 | 97.2 | -2.5 | -15.2 | -6.0 | -231.3 | -44.4
COc1ccc(Cl)cc1C(=O)NNC(=O)COC(=O)CCN=C1NS(=O)(=O)c2ccccc21 | 71.3* | -5.6 | 82.9 | 29.0 | -29.2 | -15.3 | -19.9 | -137.9
O=C(Nc1nnc(-c2ccccc2)o1)c1nc2ccccc2s1 | 40.7* | -2.0 | 92.0 | 10.6 | -14.5 | -15.0 | i | 1.3
Cc1ccc(C)c(Cn2nc3c4ccccc4n(Cc4ccccc4)cc-3c2=O)c1 | -5.3 | -1.5 | / | 8.2 | 1.4 | -8.2 | / | /
CCOC(=O)CSc1n[nH]c(=O)n1CCc1ccccc1 | -7.9 | 0.4 | 100.2 | -2.1 | 2.1 | 8.0 | / | /
O=C(O)CSCC(=O)Nc1ccc(Cl)cc1C(F)(F)F | 5.2 | 0.3 | 116.5 | -2.3 | -1.8 | -14.3 | / | /
COc1ccccc1NC(=O)CSc1n[nH]c(-c2ccccn2)n1 | 39.4* | -0.6 | 98.8 | 4.3 | -14.8 | 3.5 | -62.8 | -2.4
O=C(/C=C/c1ccc(F)cc1)NC(=S)NNC(=O)[C@H]1C[C@@H]1c1ccccc1 | 48.0* | -3.8 | 85.6 | 20.1 | -11.8 | -5.3 | -39.7 | -56.3
CCO[C@@H]1OC(C(=O)N2CCN(Cc3ccccc3)CC2)=C[C@H](c2ccc(Br)cc2)[C@H]1CCCO | 36.6* | -2.1 | / | 12.0 | -7.0 | -18.3 | 18.0 | 2.5
O=C(NN1C(=O)/C(=C/c2ccc(O)c([N+](=O)[O-])c2)SC1=S)c1ccccc1Cl | 28.5* | -5.4 | 85.3 | 26.4 | -2.8 | 6.3 | -71.4 | 1.3
COCc1nnc(NC(=O)c2ccc(S(=O)(=O)N(C)Cc3ccccc3)cc2)o1 | 32.5* | 0.8 | 105.7 | -4.3 | -13.4 | -10.8 | 25.8 | 4.2
CCNC(=S)NNC(=O)CSc1nc2ccccc2[nH]1 | 30.7 | -5.7 | 86.6 | 26.1 | -2.5 | -2.0 | / | /
CCCN(CC(=O)Nc1ccccc1C)C(=O)c1ccc(-c2ccc(C(C)=O)cc2)o1 | 42.6* | -2.5 | 102.0 | 13.7 | -4.5 | 5.0 | -60.0 | -7.6
CSc1ccc(S(=O)(=O)Nc2c(C)n(C)n(-c3ccccc3)c2=O)cc1 | 4.6 | -4.5 | 104.7 | 21.6 | -1.2 | -16.3 | / | /
CCOc1cc(N2CCOCC2)c(OCC)cc1NC(=O)c1oc2ccccc2c1C | 23.6* | 2.1 | 92.8 | -10.7 | -8.4 | -0.6 | -29.9 | 4.2
